Test results published in PubChem BioAssay.
“And” between values parts separate entries of the source, which are not always exact repeats. Equal entries are not always repeated.

Test: ICB984 medulloblastoma cell growth inhibition, synergistic combos for chromothripsis tumors, cisplatin or BGB combos (AID 1671451);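 note: cells exposed for 96 hours before readout; 0% = vehicle DMSO and 100% = killing by high DMSO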
Conditions: ICB984 medulloblastoma cells, drug combinations, cisplatin combo, at 0.05 µM, stronger effect = higher value

| Structure (SMILES) | inhibition |
| --- | --- |
| COc1ccccc1S(=O)(=O)Nc1ccc2c(c1)CN(C)C(=O)N2 | -1.96% |
| Cc1cc(C#N)cc(C)c1Oc1nc(Nc2ccc(C#N)cc2)nc(N)c1Br | -12.6% |
| Nc1ncn(C2OC(CO)C(O)C2O)c(=O)n1 (stereo not drawn) | 62.8% |
| Cc1cc(C)c(Nc2ccnc(Nc3ccc(C#N)cc3)n2)c(C)c1 | -14.1% |
| COc1ccc(CC(N)C(=O)NC2C(CO)OC(n3cnc4c(N(C)C)ncnc43)C2O)cc1 (stereo not drawn) | 101% and 100% |
| O=c1ccn(C2OC(CO)C(O)C2O)c(=O)[nH]1 (stereo not drawn) | -11.1% and -43.3% |
| CC=C1NC(=O)C2CSSCCC=CC(CC(=O)NC(C(C)C)C(=O)N2)OC(=O)C(C(C)C)NC1=O (stereo not drawn) | 96.8% and 97.9% |
| CN(C)CC(=O)Nc1ccc2[nH]c(=O)c3ccccc3c2c1 | -2.85% and 1.48% and -4.33% |
| CC1OC(n2cc(F)c(=O)[nH]c2=O)C(O)C1O (stereo not drawn) | -10.5% |
| Nc1ccn(C2OC(CO)C(O)C2(F)F)c(=O)n1 (stereo not drawn) | 26% and 30.8% and 27.7% |
| Cc1cn(C2CC(N=[N+]=[N-])C(CO)O2)c(=O)[nH]c1=O (stereo not drawn) | -22.8% and -13.2% |
| CC(C=CC(=O)NO)=CC(C)C(=O)c1ccc(N(C)C)cc1 (stereo not drawn) | 97.7% |
| NC(=S)NN=Cc1ncccc1N | -36.5% |
| CC(C)(C#N)c1ccc(N2C(=O)OCc3cnc4ccc(-c5cnc6ccccc6c5)cc4c32)cc1 | 28.5% |
| CC1CN(c2c(F)c(N)c3c(=O)c(C(=O)O)cn(C4CC4)c3c2F)CC(C)N1 (stereo not drawn) | -1.88% |
| CCCCN(Cc1ccc(C(=O)NO)cc1)C(=O)Nc1ccccc1 | 16.1% and 28.6% |
| O=c1[nH]cnc2c1ncn2C1OC(CO)C(O)C1O (stereo not drawn) | -36% and -15.3% |
| Cc1cc(C=CC#N)cc(C)c1Nc1ccnc(Nc2ccc(C#N)cc2)n1 | -45.8% |
| CC(Oc1cc(-c2cnn(C3CCNCC3)c2)cnc1N)c1c(Cl)ccc(F)c1Cl (stereo not drawn) | 42.6% |
| O=C(O)c1cc2cccc([N+](=O)[O-])c2[nH]1 | -67.4% |
| O=c1[nH]c(=O)n(C2CC(O)C(CO)O2)cc1I (stereo not drawn) | -13.7% |

Same assay, conditions: ICB984 medulloblastoma cells, drug combinations, cisplatin combo, at 0.5 µM, stronger effect = higher value

| Structure (SMILES) | inhibition |
| --- | --- |
| COc1ccccc1S(=O)(=O)Nc1ccc2c(c1)CN(C)C(=O)N2 | -28% |
| Cc1cc(C#N)cc(C)c1Oc1nc(Nc2ccc(C#N)cc2)nc(N)c1Br | -45.3% |
| Nc1ncn(C2OC(CO)C(O)C2O)c(=O)n1 (stereo not drawn) | -8.65% |
| Cc1cc(C)c(Nc2ccnc(Nc3ccc(C#N)cc3)n2)c(C)c1 | -41.4% |
| COc1ccc(CC(N)C(=O)NC2C(CO)OC(n3cnc4c(N(C)C)ncnc43)C2O)cc1 (stereo not drawn) | -24.2% and -19.9% |
| O=c1ccn(C2OC(CO)C(O)C2O)c(=O)[nH]1 (stereo not drawn) | 4.25% and -24.8% |
| CC=C1NC(=O)C2CSSCCC=CC(CC(=O)NC(C(C)C)C(=O)N2)OC(=O)C(C(C)C)NC1=O (stereo not drawn) | -7.95% and 70.2% |
| CN(C)CC(=O)Nc1ccc2[nH]c(=O)c3ccccc3c2c1 | -27.2% and -5.09% and 16.6% |
| CC1OC(n2cc(F)c(=O)[nH]c2=O)C(O)C1O (stereo not drawn) | -3.76% |
| Nc1ccn(C2OC(CO)C(O)C2(F)F)c(=O)n1 (stereo not drawn) | -43.1% and -45% and -7.88% |
| Cc1cn(C2CC(N=[N+]=[N-])C(CO)O2)c(=O)[nH]c1=O (stereo not drawn) | -48.8% and -6.3% |
| CC(C=CC(=O)NO)=CC(C)C(=O)c1ccc(N(C)C)cc1 (stereo not drawn) | -29% |
| NC(=S)NN=Cc1ncccc1N | -17.6% |
| CC(C)(C#N)c1ccc(N2C(=O)OCc3cnc4ccc(-c5cnc6ccccc6c5)cc4c32)cc1 | -15.5% |
| CC1CN(c2c(F)c(N)c3c(=O)c(C(=O)O)cn(C4CC4)c3c2F)CC(C)N1 (stereo not drawn) | 11.3% |
| CCCCN(Cc1ccc(C(=O)NO)cc1)C(=O)Nc1ccccc1 | -41.9% and 10.4% |
| O=c1[nH]cnc2c1ncn2C1OC(CO)C(O)C1O (stereo not drawn) | -33.9% and -9.22% |
| Cc1cc(C=CC#N)cc(C)c1Nc1ccnc(Nc2ccc(C#N)cc2)n1 | -18.9% |
| CC(Oc1cc(-c2cnn(C3CCNCC3)c2)cnc1N)c1c(Cl)ccc(F)c1Cl (stereo not drawn) | -13.5% |
| O=C(O)c1cc2cccc([N+](=O)[O-])c2[nH]1 | -58.3% |
| O=c1[nH]c(=O)n(C2CC(O)C(CO)O2)cc1I (stereo not drawn) | -12.8% |

Same assay, conditions: ICB984 medulloblastoma cells, drug combinations, cisplatin combo, at 5 µM, stronger effect = higher value

| Structure (SMILES) | inhibition |
| --- | --- |
| COc1ccccc1S(=O)(=O)Nc1ccc2c(c1)CN(C)C(=O)N2 | -22.2% |
| Cc1cc(C#N)cc(C)c1Oc1nc(Nc2ccc(C#N)cc2)nc(N)c1Br | -4.46% |
| Nc1ncn(C2OC(CO)C(O)C2O)c(=O)n1 (stereo not drawn) | -9.29% |
| Cc1cc(C)c(Nc2ccnc(Nc3ccc(C#N)cc3)n2)c(C)c1 | -46.6% |
| COc1ccc(CC(N)C(=O)NC2C(CO)OC(n3cnc4c(N(C)C)ncnc43)C2O)cc1 (stereo not drawn) | -8.56% and -29.6% |
| O=c1ccn(C2OC(CO)C(O)C2O)c(=O)[nH]1 (stereo not drawn) | -7.38% and -52.9% |
| CC=C1NC(=O)C2CSSCCC=CC(CC(=O)NC(C(C)C)C(=O)N2)OC(=O)C(C(C)C)NC1=O (stereo not drawn) | 85.1% and 97.2% |
| CN(C)CC(=O)Nc1ccc2[nH]c(=O)c3ccccc3c2c1 | -20% and -21% and -0.405% |
| CC1OC(n2cc(F)c(=O)[nH]c2=O)C(O)C1O (stereo not drawn) | -40.8% |
| Nc1ccn(C2OC(CO)C(O)C2(F)F)c(=O)n1 (stereo not drawn) | -24% and -19.7% and -23.1% |
| Cc1cn(C2CC(N=[N+]=[N-])C(CO)O2)c(=O)[nH]c1=O (stereo not drawn) | -19.3% and -19.8% |
| CC(C=CC(=O)NO)=CC(C)C(=O)c1ccc(N(C)C)cc1 (stereo not drawn) | -20.2% |
| NC(=S)NN=Cc1ncccc1N | -14.8% |
| CC(C)(C#N)c1ccc(N2C(=O)OCc3cnc4ccc(-c5cnc6ccccc6c5)cc4c32)cc1 | -36.2% |
| CC1CN(c2c(F)c(N)c3c(=O)c(C(=O)O)cn(C4CC4)c3c2F)CC(C)N1 (stereo not drawn) | 13.8% |
| CCCCN(Cc1ccc(C(=O)NO)cc1)C(=O)Nc1ccccc1 | -6.73% and -20.8% |
| O=c1[nH]cnc2c1ncn2C1OC(CO)C(O)C1O (stereo not drawn) | -24.4% and -48% |
| Cc1cc(C=CC#N)cc(C)c1Nc1ccnc(Nc2ccc(C#N)cc2)n1 | -30.5% |
| CC(Oc1cc(-c2cnn(C3CCNCC3)c2)cnc1N)c1c(Cl)ccc(F)c1Cl (stereo not drawn) | -41.4% |
| O=C(O)c1cc2cccc([N+](=O)[O-])c2[nH]1 | -47.8% |
| O=c1[nH]c(=O)n(C2CC(O)C(CO)O2)cc1I (stereo not drawn) | -9.03% |
